SENP7 inh: blocks the human protease SENP7 | AID 434973 | inhibition, % at 5 µM | 330,000 tested, 1.5% active | Q9BQF6 | recombinant SENP7, Z-RLRGG-aminoluciferin luminescence, 40 min;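 active = inhibition above about 50% at the single test dose, limit read from the data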
Target sequence (Q9BQF6 706-1050 limits assumed): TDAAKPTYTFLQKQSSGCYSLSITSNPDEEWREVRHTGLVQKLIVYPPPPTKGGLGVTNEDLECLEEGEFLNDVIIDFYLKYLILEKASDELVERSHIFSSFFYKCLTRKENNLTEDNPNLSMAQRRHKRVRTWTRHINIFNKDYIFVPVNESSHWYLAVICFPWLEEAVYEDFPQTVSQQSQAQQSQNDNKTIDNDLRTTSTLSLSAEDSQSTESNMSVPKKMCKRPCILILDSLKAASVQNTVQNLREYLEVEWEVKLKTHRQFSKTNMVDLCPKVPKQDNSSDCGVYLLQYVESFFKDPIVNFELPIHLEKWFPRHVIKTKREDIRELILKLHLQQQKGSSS
PPC-1+TRAIL kill: compounds killing PPC-1 cancer cells with TRAIL present (potentiator screen, no TRAIL-free arm). PPC-1 cells + TRAIL, ATPLite viability luminescence. cell killing (% activity), % at 4 µM or 5 µM. 220,000 tested, 0.41% active. AID 1443;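 active = cell killing above 50% in the first pass at 4 µM, then a duplicate retest at 5 µM averaging 50% or more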
SENP8 block-1: inhibitors of human SENP8 protease | recombinant SENP8, Nedd8 substrate fluorescence | inhibition, % at 20 µM | 360,000 tested, 0.64% active | AID 602440; in the data active = inhibition mostly above about 40%, no sharp cut-off; inactive = mostly below about 27%
Target sequence (Q96LD8 whole entry, looked up): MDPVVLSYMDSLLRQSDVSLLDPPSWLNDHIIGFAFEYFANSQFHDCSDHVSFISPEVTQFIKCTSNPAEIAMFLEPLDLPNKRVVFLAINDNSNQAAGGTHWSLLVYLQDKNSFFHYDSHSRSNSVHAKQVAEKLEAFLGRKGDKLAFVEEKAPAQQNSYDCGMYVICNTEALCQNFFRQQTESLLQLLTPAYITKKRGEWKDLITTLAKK
SENP6 inh: inhibitors of human SENP6 protease | Q9GZR1 | Recombinant SENP6 catalytic domain, aminoluciferin luminescence | inhibition, % at 10 µM | 330,000 tested, 1.8% active | AID 2599;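 active = inhibition above about 50% at the single tested dose, limit read from the data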
C8 TRAIL sens: caspase-8 TRAIL sensitization; NB7+C8 cells + TRAIL, ATPlite viability luminescence; inhibition (viability loss, TRAIL sensitization), % at 10 µM; 360,000 tested, 1% active; AID 624354;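 active = compounds causing at least 50% loss of cell viability in the single-dose screen, relative to plate controls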
SENP8 block-2: SENP8 protease inhibition; inhibition, % at 10 µM; 330,000 tested, 1.2% active; purified SENP8, Z-RLRGG-aminoluciferin cleavage, luminescence; AID 2540; Q96LD8; in the data active = inhibition above about 50%
PPC1 cytotox: kills PPC-1 cells | cytotoxicity, % at 5 µM | shares compounds with PPC-1+TRAIL kill | PPC-1 viability, ATPlite luminescence, overnight | 1,200 tested, 50% active;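 active = reconfirmed compounds whose average cytotoxicity reaches 50% or more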
Large screens that a line does not name were inactive (follow-up assays come after a bar, where shown). Hits are enriched below; roughly 3% of the tested compounds scored in any of these assays.

N#Cc1c(-c2ccc(Br)cc2)cc(-c2cccnc2)nc1N	none
CCOC(=O)C(NC(=O)NCc1ccccc1OC)(OCC)C(F)(F)F (centres undefined)	none
CN1C(=O)/C(=C2\SC(N3CCCCCC3)=NC2=O)c2ccccc21	PPC-1+TRAIL kill 58.8, C8 TRAIL sens 50.9 | PPC1 cytotox inactive
CCCNC(=O)c1oc2ccc3c(c2c1C)C(=O)CC(C)(C)O3	PPC-1+TRAIL kill 51.6, C8 TRAIL sens 52.0 | PPC1 cytotox inactive
CCN1C(=O)C2(C(C#N)=C(N)Oc3cc(C)oc(=O)c32)c2ccccc21 (centres undefined)	none | PPC1 cytotox inactive
O=C(Nc1nc2cc3c(cc2s1)OCCO3)c1ccncc1	none | PPC1 cytotox inactive
Cc1ccc(Oc2ccc(NC(=O)c3ccco3)cc2)cc1	none
CC1Cc2ccccc2N1S(=O)(=O)c1cnc(Cl)c(Cl)c1 (centres undefined)	none | PPC1 cytotox inactive
O=C1CN(C(=O)COc2ccc(Cl)c(Cl)c2)c2ccccc2N1	none (no result: PPC-1+TRAIL kill)
COc1cccc(OCC(=O)NNC(=O)c2ccc3ccccc3c2)c1	none (no result: PPC-1+TRAIL kill)
O=C(COC(=O)CNC(=O)c1ccccc1F)Nc1ncc(Cl)cc1Cl	none (no result: PPC-1+TRAIL kill)
Cc1cc(N)ccc1-n1nc2ccccc2n1	none (no result: PPC-1+TRAIL kill)
COc1ccc(/C=N/Nc2nnc(Cc3ccccc3)c(=O)[nH]2)cc1OC	PPC-1+TRAIL kill 59, C8 TRAIL sens 68 | PPC1 cytotox 59
Cc1cccc(/C=C2\CCC(C3CCCC3)C2=O)c1 (centres undefined)	none
Clc1cccc(-c2ccc(C3Nc4cccc5cccc(c45)N3)o2)c1	none (no result: PPC-1+TRAIL kill)
Cc1cccc(NC(=O)COc2ccc3oc4c(c3c2)CCCC4)n1	none
O=C(NCc1cccnc1)C1CCCN(S(=O)(=O)c2ccccc2)C1 (centres undefined)	none | PPC1 cytotox inactive
COc1ccc(N2C(=O)c3ccccc3NC(=O)C2C(=O)Nc2ccc(N3CCOCC3)cc2)cc1 (centres undefined)	none (no result: SENP7 inh, PPC-1+TRAIL kill, SENP6 inh, SENP8 block-2)
COc1ccc(N2CCN(CCCNC(=O)CCCn3c(=O)[nH]c4ccsc4c3=O)CC2)cc1	none
COc1ccc2[nH]c3nc(SC(C)C)nnc3c2c1	PPC-1+TRAIL kill 57.9, C8 TRAIL sens 63.4 | PPC1 cytotox 55.8
CCOc1ccc(S(=O)(=O)N2CCC(C(=O)NC3CC3)CC2)cc1Cl	none (no result: PPC-1+TRAIL kill)
N/C(=N\OC(=O)c1ccc(Cl)c([N+](=O)[O-])c1)c1ccccn1	none
Cc1ccccc1S(=O)(=O)/N=C(/c1ccccc1)N1CCOCC1	none
O=C(Nc1ccc2[nH]ccc2c1)c1ccc(F)cc1	PPC-1+TRAIL kill 84.2, C8 TRAIL sens 87.7 | PPC1 cytotox 84.1
CCOc1ccc(CN(C)C(=O)CNC(=O)c2sc3ccccc3c2Cl)cc1	none (no result: PPC-1+TRAIL kill)
COc1ccc(Cl)cc1-c1nc(SCC(=O)N(C)CCC#N)n[nH]1	none | PPC1 cytotox inactive
COc1cc(C(=O)NC(=S)Nc2ccc3[nH]c(=O)[nH]c3c2)cc(OC)c1OC	none (no result: PPC-1+TRAIL kill)
O=C(/C=C/c1ccc(Cl)cc1Cl)Nc1cccc(S(=O)(=O)NC2=NCCC2)c1	PPC-1+TRAIL kill 87, C8 TRAIL sens 91 | PPC1 cytotox 88
CN1CCN(c2nc3c(c(=O)[nH]c(=O)n3C)n2Cc2ccc(Cl)cc2)CC1	none (no result: PPC-1+TRAIL kill)
CC(C)(C)c1ccc(NC(=O)Nc2ccc(OCC(=O)N3CCOCC3)cc2)cc1	PPC-1+TRAIL kill 63, C8 TRAIL sens 78 | PPC1 cytotox 63
CC(=O)N=c1sc2cc(C)ccc2n1C	none | PPC1 cytotox inactive
CN(C(=O)C(C)(C)C)C1c2c(ccc3ccccc23)OCC1CO (centres undefined)	none (no result: SENP7 inh, PPC-1+TRAIL kill, SENP6 inh, SENP8 block-2)
CN(Cc1ccccc1)C(=O)Cn1nnc(-c2ccccc2)c1COc1ccc2ccccc2c1	none (no result: SENP7 inh, PPC-1+TRAIL kill, SENP6 inh, SENP8 block-2)
CC(=O)Nc1ccc(S(=O)(=O)NC2=C(N3CCN(C)CC3)C(=O)c3ccccc3C2=O)cc1	none (no result: PPC-1+TRAIL kill)
CC(=O)N1CCN(Cc2nc3cc(Cl)ccc3c(=O)[nH]2)CC1	none
Oc1ccc(-c2nnc(-c3ccc(O)cc3)nn2)cc1	PPC-1+TRAIL kill 53.1, C8 TRAIL sens 63.9 | PPC1 cytotox 53.9
Cc1nc2ccc(-c3nc4ccccc4[nH]3)cc2[nH]1	SENP6 inh 56.7 | PPC1 cytotox inactive
O=C1OC=NC1=Cc1ccccc1	none (no result: SENP7 inh, PPC-1+TRAIL kill, SENP6 inh, SENP8 block-2)
COc1ccc(N2CCN(S(=O)(=O)c3cc(C)ccc3OC)CC2)cc1	none
CCOC(=O)C1=C(C)NC(=O)NC1c1ccc(OC)c(Cl)c1 (centres undefined)	none
Cc1cccc2nc(=S)n(C(=O)c3ccco3)n12	C8 TRAIL sens 54 | PPC1 cytotox inactive
NS(=O)(=O)c1ccc(CNC(=O)CSc2nc3ccc(Cl)cc3[nH]2)cc1	none (no result: PPC-1+TRAIL kill)
COC(=O)c1ccc(C(=O)Nc2ccc3nc(-c4ccncc4)[nH]c3c2)cc1	none (no result: PPC-1+TRAIL kill)
O=C(Nc1ccccc1)Nc1cc(Cl)cc(Cl)c1	none
CS(=O)c1nc(-c2ccc(Br)cc2)cc(-c2ccccc2)c1C#N (centres undefined)	PPC-1+TRAIL kill 71, C8 TRAIL sens 81 | PPC1 cytotox 73
CCCCC(=O)Nc1ccccc1Oc1ccccc1	none | PPC1 cytotox inactive
O=C(NC(=S)Nc1ccc2c(c1)C(=O)c1ccccc1C2=O)c1ccc(F)cc1	SENP7 inh 63.5, SENP6 inh 77.8, SENP8 block-2 52.5 (no result: SENP8 block-1, C8 TRAIL sens)
COc1ccc(-c2cc(CNc3nc(NC(C)C)nc4cc(-c5ccccc5)sc34)on2)cc1	C8 TRAIL sens 80.0 (no result: SENP7 inh, PPC-1+TRAIL kill, SENP6 inh, SENP8 block-2)
C=CCn1c(C)cc(C(=O)Cn2nc(C(=O)O)c3ccccc3c2=O)c1C	C8 TRAIL sens 78 | PPC1 cytotox inactive
O=C1C(Cl)=C(Nc2ccc(O)cc2)C(=O)c2ccccc21	SENP8 block-1 41.1, C8 TRAIL sens 89.0 | PPC1 cytotox inactive
CC(C)C[C@@H](CN1CCCC1CN1C(=S)NC[C@@H]1Cc1ccc(O)cc1)N1C[C@H](Cc2ccccc2)N(CC2CCCCCC2)C1=S (some centres undefined)	none (no result: SENP7 inh, PPC-1+TRAIL kill, SENP6 inh, SENP8 block-2)
Cc1nc(N)nc(N)c1/C=C/C(C)(C)c1ccc(Cl)cc1	PPC-1+TRAIL kill 51.2, C8 TRAIL sens 75.7 (no result: SENP7 inh, SENP6 inh, SENP8 block-2) | PPC1 cytotox inactive
Cc1cccc(NC(=S)N2CCOCC2)c1C	none
Cc1ccccc1C(=O)Nc1ccc2c(c1)OCO2	none | PPC1 cytotox 51.9
CCCCCCCCC[n+]1cccc2c3ccccc3ccc21	C8 TRAIL sens 62.1 | PPC1 cytotox inactive
CCCCCCOc1ccc(N2C(=O)CC(SCCN)C2=O)cc1 (centres undefined)	none (no result: PPC-1+TRAIL kill)
CCN(CC)c1ccc(N=Cc2cc(Br)ccc2O)cc1	none | PPC1 cytotox inactive
Cc1nc2cc(NCc3nc4ccccc4n3Cc3ccccc3)ccc2n1C	PPC-1+TRAIL kill 61 | PPC1 cytotox 63
Cn1c(CNC(=O)CNC(=O)c2ccc(F)cc2)cc(=O)n(C)c1=O	none (no result: PPC-1+TRAIL kill)
CCOC(=O)c1c(NC(=O)c2noc(C)c2[N+](=O)[O-])sc(C(C)=O)c1C	none | PPC1 cytotox inactive
C[C@@H]1CN([C@@H](C)CO)C(=O)CCCn2nncc2CO[C@H]1CN(C)C(=O)c1ccc2ccn(C)c2c1	none (no result: SENP7 inh, PPC-1+TRAIL kill, SENP6 inh, SENP8 block-2)
Cc1cc(=O)[nH]c(SCC(=O)N2CCCCCC2)n1	none | PPC1 cytotox inactive
Clc1ccccc1CSc1nc2ccncc2[nH]1	PPC-1+TRAIL kill 75, C8 TRAIL sens 76 | PPC1 cytotox 76
Clc1ccc(CSc2nc3ccncc3[nH]2)cc1	PPC-1+TRAIL kill 93.8, C8 TRAIL sens 92.4 | PPC1 cytotox 93.0
Cc1ccc(N2C(=O)Nc3ccccc3C2(O)C(=O)N2CCN(c3ccccn3)CC2)cc1C (centres undefined)	none | PPC1 cytotox inactive

Bioassay records deposited in PubChem BioAssay by Sanford-Burnham Center for Chemical Genomics.
